Our source for the Potency values is PubChem BioAssay (Tox21).

Inconclusive results are not listed. The source made the active and inactive calls. Unless noted, the call rests on the fitted dose curve; in most records, active means well fitted curve in the direction sought with a large enough effect in the repeat runs; inconclusive means weak or mixed curves; inactive means no such curve, though single readings can be large; an effect the other way counts as inactive or inconclusive. Positions of bridges follow the written chain, without caps; N, C: chain ends. Non-standard residues stand in square brackets, D forms with d. Residues, ends and D or L forms follow the SMILES beside them. pGlu = O=C1CC[C@@H](C(=O)O)N1; Orn = NCCC[C@H](N)C(=O)O; Mpa = O=C(O)CCS

A short description of assay [1]: qHTS assay to identify small molecule antagonists of the glucocorticoid receptor (GR) signaling pathway - cell viability counter screen (AID 720693). Further: nearly all actives have a fitted effect of over 55% in size. Further: potency means the concentration at half of the fitted maximal effect.
A short description of assay [2]: qHTS assay for identifying genotoxic compounds that show differential cytotoxicity against isogenic chicken DT40 cell lines with known DNA damage response pathways - wild type cell line (AID 743012). Further: nearly all actives have a fitted effect of over 60% in size. Further: potency means the concentration at half of the fitted maximal effect. In outline:
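First, wild type DT40 cells were plated at 300 per well and equilibrated about 0.5 h at 37 C/5% CO2. Next, compounds in DMSO were added and exposure lasted 40 h. Finally, CellTiter-Glo was added for 30 min at room temperature and luminescence recorded.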
On the technique in general: Quantitative high-throughput screening tests each substance at several concentrations.

The nature of assay [3]: qHTS assay for identifying genotoxic compounds that show differential cytotoxicity against isogenic chicken DT40 cell lines with known DNA damage response pathways - Rev3 mutant cell line (AID 743014). Further: nearly all actives have a fitted effect of over 55% in size. Further: potency means the concentration at half of the fitted maximal effect.
The nature of assay [4]: qHTS assay for identifying genotoxic compounds that show differential cytotoxicity against isogenic chicken DT40 cell lines with known DNA damage response pathways - Rad54/Ku70 mutant cell line (AID 743015). Further: nearly all actives have a fitted effect of over 60% in size. Further: potency means the concentration at half of the fitted maximal effect.
Assay [5] can be described thus: qHTS assay to identify small molecule antagonists of the androgen receptor (AR) signaling pathway - cell viability counter screen (AID 743033; further: nearly all actives have a fitted effect of over 45% in size; further: potency means the concentration at half of the fitted maximal effect).
Assay [6] in a line: qHTS assay to identify small molecule antagonists of the androgen receptor (AR) signaling pathway using the MDA cell line - cell viability counter screen (AID 743041; further: nearly all actives have a fitted effect of over 45% in size; further: potency means the concentration at half of the fitted maximal effect). In outline:
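R1881-driven MDA-kb2 AR-luc cells, 3,000/well, were dosed with library compounds for 16 h; cell health came from CellTiter-Fluor fluorescence in the reporter wells.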

In assay [7] the target is Androgen receptor (Homo sapiens) (UniProt P10275). The assay is described as follows: qHTS assay to identify small molecule antagonists of the androgen receptor (AR) signaling pathway (AID 743035; active means well fitted inhibition curve with a large enough effect in the signal ratio in the repeat runs, not every such curve was filed as active; the % refers to the signal ratio; further: potency means the concentration at half of the fitted maximal effect). Summed up: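 Beta-lactamase FRET read (2 h RT incubation with LiveBLAzer B/G) following 16 h of compound plus R1881 treatment of AR-UAS-bla HEK293 cells, which had been pre-incubated 4 h at 37C.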
Androgen receptor (Homo sapiens), sequence (P10275 whole entry, looked up): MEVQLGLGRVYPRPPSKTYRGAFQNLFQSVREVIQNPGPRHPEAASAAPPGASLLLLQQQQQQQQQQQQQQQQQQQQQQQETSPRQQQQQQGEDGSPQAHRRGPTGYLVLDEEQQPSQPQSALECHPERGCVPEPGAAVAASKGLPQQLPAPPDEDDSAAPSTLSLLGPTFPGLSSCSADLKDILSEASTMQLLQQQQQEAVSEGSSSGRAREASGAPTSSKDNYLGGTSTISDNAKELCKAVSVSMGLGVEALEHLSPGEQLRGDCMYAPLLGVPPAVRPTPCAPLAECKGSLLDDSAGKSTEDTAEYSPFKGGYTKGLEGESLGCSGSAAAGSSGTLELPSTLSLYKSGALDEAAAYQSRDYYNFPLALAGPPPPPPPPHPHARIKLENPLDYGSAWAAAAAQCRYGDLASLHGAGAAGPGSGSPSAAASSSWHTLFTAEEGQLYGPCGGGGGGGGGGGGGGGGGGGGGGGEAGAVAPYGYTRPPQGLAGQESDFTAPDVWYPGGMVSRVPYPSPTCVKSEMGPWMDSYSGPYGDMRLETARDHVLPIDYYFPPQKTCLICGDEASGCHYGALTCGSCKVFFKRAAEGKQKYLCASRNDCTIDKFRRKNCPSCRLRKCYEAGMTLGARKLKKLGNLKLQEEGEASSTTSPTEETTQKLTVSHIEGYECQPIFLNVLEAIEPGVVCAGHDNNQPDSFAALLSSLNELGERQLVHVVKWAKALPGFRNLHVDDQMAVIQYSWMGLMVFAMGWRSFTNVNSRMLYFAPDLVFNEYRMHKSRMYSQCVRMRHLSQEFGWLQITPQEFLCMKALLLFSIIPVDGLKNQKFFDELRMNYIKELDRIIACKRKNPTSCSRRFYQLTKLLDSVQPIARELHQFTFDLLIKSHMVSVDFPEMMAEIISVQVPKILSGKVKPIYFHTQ

The target is the same in assay [8]. The assay is described as follows: qHTS assay to identify small molecule agonists of the androgen receptor (AR) signaling pathway using the MDA cell line (AID 743040; further: nearly all actives have a fitted effect of over 20% in size). Summed up:
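After a 5 h incubation at 37C and 0% CO2, MDA-kb2 reporter cells were dosed with compounds in DMSO and kept 16 h under the same conditions. Luciferase activity was then read as luminescence with ONE-Glo.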

The target is the same in assay [9]. Kind of assay: qHTS assay to identify small molecule antagonists of the androgen receptor (AR) signaling pathway using the MDA cell line (AID 743042; further: nearly all actives have a fitted effect of over 55% in size; further: potency means the concentration at half of the fitted maximal effect). Summed up: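 Antagonist mode: compounds plus R1881 agonist added to MDA-kb2 AR-luc cells, incubated 16 h at 37C. Luciferase reporter luminescence quantified, with multiplexed CellTiter-Fluor readout for cell viability.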

Assay [10] has the same target. The assay is described as follows: qHTS assay to identify small molecule agonists of the androgen receptor (AR) signaling pathway (AID 743036; active means well fitted activation curve with a large enough effect in the signal ratio in the repeat runs, with a control signal flat, not every such curve was filed as active; the % refers to the signal ratio). Summed up:
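Screening used 2,000 AR-bla HEK293 cells per well, treated 16 h at 37C with test compounds in DMSO alongside positive and DMSO-only controls; beta-lactamase activity was then read by LiveBLAzer B/G FRET fluorescence after 2 h at room temperature.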

`CS(=O)(=O)NC(=O)CCC/C=C\C[C@H]1C(=O)C[C@@H](O)[C@@H]1/C=C/[C@H](O)COc1ccccc1`: the Potency entry in assay [1], in assay [2], in assay [3], in assay [4], in assay [5] and in assay [6] was “inactive” throughout.
As for `Cn1c(O)c(N=NC(N)=S)c2ccccc21`, the Potency entry in assay [1] and in assay [6] was “inactive” throughout. Moreover, the Potency was 5.31 µM (active) in assay [2], 10.6 µM (active) in assay [3], 8.41 µM (active) in assay [4] and 2.68 µM (active) in [5].
Consider `CCCCCCCCCCCC(=O)N(CCO)CCO`, for which the Potency entry in assay [1], in assay [5] and in assay [6] was “inactive” throughout. Further, the Potency in assay [2] is 29.8 µM (active); in assay [3] it was 26.6 µM (active); in [4], 26.6 µM (active).
For `CCCCCCCCCCCC(=O)OC[C@@H](O)C1OC[C@H](O)[C@H]1O` (stereo partly specified), the Potency entry in [1], in assay [2], in assay [3], in assay [4], in assay [5] and in assay [6] was “inactive” each time.
For `C[C@H](N)C(=O)N[C@@H](C)P(=O)(O)O`, the Potency entry in assay [1], in assay [2], in assay [3], in assay [4], in assay [5] and in assay [6] was “inactive” in each case.
As to `CO[C@H]1C[C@H](O[C@H]2[C@H](C)O[C@@H](O[C@@H]3/C(C)=C/C[C@@H]4C[C@@H](C[C@]5(C=C[C@H](C)[C@@H](C6CCCCC6)O5)O4)OC(=O)[C@@H]4C=C(C)[C@@H](O)[C@H]5OC/C(=C\C=C\[C@@H]3C)[C@]54O)C[C@@H]2OC)O[C@@H](C)[C@@H]1O`, the Potency in assay [1] is 7.56 µM (active); in [2], 5.31 µM (active); in assay [3], 6.68 µM (active); in assay [4] it was 5.96 µM (active). The Potency result in assay [5] and in [6] was “inactive” in each case.
Regarding `COc1ccc(CNCC(O)COc2ccc3[nH]c(=O)ccc3c2)cc1OC` (stereo unspecified), the Potency entry in [1], in assay [2], in [3], in assay [4], in assay [5] and in [6] was “inactive” each time.
As for `COC1=C(C(=O)O)N2C(=O)[C@@H](NC(=O)[C@H](N)C3=CCC=CC3)[C@H]2SC1`, the Potency result in assay [1], in assay [2], in [3], in assay [4], in assay [5] and in assay [6] was “inactive” in each case.
Take `OC[C@H]1O[C@@H](n2cnc3c2NC=NC[C@H]3O)C[C@@H]1O`: the Potency entry in [1], in assay [2], in assay [3], in [4], in assay [5] and in assay [6] was “inactive” each time.
For `O.O=C([O-])CC([S-])C(=O)[O-].[Au+].[Na+].[Na+]` (stereo unspecified), the Potency entry in assay [1], in assay [2], in [3], in assay [4], in assay [5] and in assay [6] was “inactive” each time.
Take `NC[C@@H]1O[C@H](O[C@H]2[C@@H](O)[C@H](O[C@@H]3[C@@H](O)[C@H](N)C[C@H](N)[C@H]3O[C@H]3O[C@H](CO)[C@@H](O)[C@H](O)[C@H]3N)O[C@@H]2CO)[C@H](N)[C@@H](O)[C@@H]1O`: the Potency entry in [1], in [2], in assay [3], in [4], in assay [5] and in [6] was “inactive” in each case.
Regarding `NCCC(=O)[N-][C@@H](Cc1cnc[nH]1)C(=O)O.[Zn]`, the Potency entry in [1], in assay [2], in assay [3], in assay [4], in assay [5] and in [6] was “inactive” in each case.
As to `CCOc1ccc(N=C(C)Nc2ccc(OCC)cc2)cc1`, the Potency entry in [1] and in [6] was “inactive” each time. Further, the Potency in assay [2], in assay [3] and in assay [4] was 23.7 µM (active) throughout.
With `O=[N+]([O-])c1ccc(Oc2ccc(N=C=S)cc2)cc1`, the Potency result in assay [1] is “inactive”. For the same compound, the Potency was 13.3 µM (active) in [2], 23.7 µM (active) in [3], 18.8 µM (active) in [4] and 26.6 µM (active) in [6].
For `O=C1C(=O)c2ncccc2-c2cccnc21`, the Potency result in assay [1], in [8], in assay [6] and in assay [9] was “inactive” in each case. Besides, the Potency was 5.96 µM (active) in assay [2], 8.41 µM (active) in assay [3], 4.22 µM (active) in assay [4] and 23.9 µM (active) in assay [7].
Turning to `CC[C@H](C)[C@H](NC(=O)[C@H](Cc1ccccc1)NC(=O)[C@H](C)NC(=O)[C@H](CC(=O)O)NC(=O)[C@H](CCCCN)NC(=O)[C@H](CO)NC(=O)[C@@H]1CCCN1C(=O)[C@@H]1CCC(=O)N1)C(=O)NCC(=O)N[C@@H](CC(C)C)C(=O)N[C@@H](CCSC)C(N)=O` ([pGlu]PSKDAFIGLM-NH2), the Potency entry in assay [1], in [2], in assay [3], in assay [4] and in assay [6] was “inactive” throughout.
With `NC(=S)N=Nc1ccc(NN=C(N)N)cc1`, the Potency result in [1], in assay [10] and in [8] was “inactive” each time. For the same compound, the Potency is 2.66 µM (active) in [2]; 5.96 µM (active) in assay [3]; 5.31 µM (active) in [4]; 26.6 µM (active) in assay [6]; 29.8 µM (active) in assay [9].
For `CCOc1ccc(C[C@H]2NC(=O)CCSSC[C@@H](C(=O)N3CCC[C@H]3C(=O)N[C@@H](CCCN)C(=O)NCC(N)=O)NC(=O)[C@H](CC(N)=O)NC(=O)[C@H]([C@@H](C)O)NC(=O)[C@H]([C@@H](C)CC)NC2=O)cc1` ([Mpa][dY](Et)ITNCP[Orn]G-NH2; disulfide 1-6), the Potency entry in assay [1], in assay [2], in assay [3], in [4], in [7] and in [10] was “inactive” throughout. Moreover, the Potency result in [8], in assay [6] and in assay [9] was “inactive” each time.
For the compound `CC1(S(=O)(=O)O)CC(=O)c2ccccc2C1=O` (stereo unspecified), the Potency entry in assay [1] and in [8] was “inactive” each time. For the same compound, the Potency in [2] is 9.44 µM (active); in assay [3] it was 11.9 µM (active); in [4] it was 11.9 µM (active); in assay [9] it was 29.8 µM (active).
Take `Oc1cc(O)cc(O)c1`: the Potency result in assay [1], in assay [2], in [3], in assay [4], in [7] and in assay [8] was “inactive” in each case. Besides, the Potency result in assay [6] and in assay [9] was “inactive” throughout.
